Unmarked numbers belong to inactive results.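 How the source made its calls: active = AUC reduced over 20% with Padj below 0.05 in at least 2 of 3 replicates; inactive = otherwise.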

Results on 39 molecules are retold here after the supplement of paper PMC12669032.

For the first assay, the system named is Bacteroides stercoris. As to the kind of experiment: growth AUC relative to DMSO control (median of replicates) (fraction); higher = more growth (less inhibition), active = hit call of the paper. The note with it: 20 µM; 24 h. A digest of the protocol: (§1)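 Hourly OD600 readings over 24 h tracked anaerobic gut bacterial monocultures grown at 37 °C in mGAM from OD600 0.05 with 20 µM compound (1% DMSO). After the minimum OD was set to 0, area under the growth curve was normalised to the plate median of solvent-only wells, or to row and column medians on the industrial chemical plate. Values are medians of three biological replicates grown on separate days.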
Turning to `CCCSC(=O)N(CCC)CCC`, the “growth AUC” value is 0.946.

Regarding `CCOP(=S)(OCC)SCCSCC`, the “growth AUC” value is 1.06.

For `Nc1c(Cl)c(Cl)c(Cl)c(Cl)c1Cl`, the “growth AUC” value is 0.945.

For `N#Cc1c(Cl)cccc1Cl`, the “growth AUC” value was 0.989.

As to `CC(CCl)OP(=O)(OC(C)CCl)OC(C)CCl` (mixture of isomers), the “growth AUC” value was 0.994.

With `CNC(=O)/C(=N/OC)c1ccccc1Oc1ccccc1`, the “growth AUC” value was 1.02.

Turning to `Clc1c(Cl)c(Cl)c(Cl)c(Cl)c1Cl`, the “growth AUC” value was 1.08.

As to `C#CC(C)(C)NC(=O)c1cc(Cl)cc(Cl)c1`, the “growth AUC” value is 0.88.

For `CNC(=O)Oc1cc(C)c(SC)c(C)c1`, the “growth AUC” value was 0.912.

Take `C[N+](C)(C)CCCl.[Cl-]`: the “growth AUC” value is 1.08.

As to `CC(C)(C)c1cc([N+](=O)[O-])cc([N+](=O)[O-])c1O`, the “growth AUC” value is 1.03.

Take `CCOP(=S)(OCC)SCSc1ccc(Cl)cc1`: the “growth AUC” value is 1.09.

For the molecule `O=S(=O)(c1ccc(Cl)cc1)c1cc(Cl)c(Cl)cc1Cl`, the “growth AUC” value was 0.931.

For the molecule `CCOCCN(C(=O)CCl)C(=C(C)C)c1ccccc1`, the “growth AUC” value was 0.967.

On to `CC(C)(O)C(Cl)(Cl)Cl.CC(C)(O)C(Cl)(Cl)Cl.O`, for which the “growth AUC” value is 1.12.

As for `Nc1cnn(-c2ccccc2)c(=O)c1Cl`, the “growth AUC” value is 1.12.

`CC(C)=CC1C(C(=O)OCN2C(=O)C3=C(CCCC3)C2=O)C1(C)C` (stereo not drawn): the “growth AUC” value is 0.877.

As for `O=P(OCCCl)(OCCCl)OCCCl`, the “growth AUC” value is 0.651 (active).

On to `COCc1c(F)c(F)c(COC(=O)[C@@H]2[C@@H](C=C(Cl)Cl)C2(C)C)c(F)c1F`, for which the “growth AUC” value is 1.29.

Regarding `ClC1C(Cl)C(Cl)C(Cl)C(Cl)C1Cl` (mixture of isomers), the “growth AUC” value was 0.826.

On to `O=C(O)C1(O)c2ccccc2-c2ccc(Cl)cc21` (stereo not drawn), for which the “growth AUC” value is 1.04.

`CCC(CC)Nc1c([N+](=O)[O-])cc(C)c(C)c1[N+](=O)[O-]`: the “growth AUC” value is 0.86.

On to `CC(C)(C)c1ccc(CCOc2ncnc3ccccc23)cc1`, for which the “growth AUC” value was 0.872.

For the molecule `CCC(C)(NC(=O)c1cc(Cl)c(C)c(Cl)c1)C(=O)CCl` (stereo not drawn), the “growth AUC” value is 0.86.

Take `COc1ccc(/C(=C/C(=O)N2CCOCC2)c2ccc(Cl)cc2)cc1OC`: the “growth AUC” value is 1.33.

As to `CNC(=O)Oc1cccc2c1OC(C)(C)C2=O`, the “growth AUC” value was 1.04.

Consider `c1coc(-c2nc3ccccc3[nH]2)c1`, for which the “growth AUC” value was 1.17.

As to `COP(=O)(OC)SCn1c(=O)oc2cc(Cl)cnc21`, the “growth AUC” value is 1.01.

With `COC(=O)Nc1nc2ccccc2[nH]1`, the “growth AUC” value is 0.957.

On to `S=C1NCCN1`, for which the “growth AUC” value was 1.13.

In the case of `O=c1[nH]c(Cl)c(Cl)cc1Cl`, the “growth AUC” value is 1.05.

Turning to `Cc1cccc(C)c1N`, the “growth AUC” value was 1.03.

In the case of `COP(=O)(OC)Oc1ccc([N+](=O)[O-])cc1`, the “growth AUC” value was 1.01.

For the molecule `CCOP(=S)(OCC)Oc1ccc2c(C)c(Cl)c(=O)oc2c1`, the “growth AUC” value was 0.891.

In the case of `Clc1cc(Cl)c(Cl)cc1Cl`, the “growth AUC” value was 1.14.

For `CCN(CC)c1c([N+](=O)[O-])cc(C(F)(F)F)c(N)c1[N+](=O)[O-]`, the “growth AUC” value is 1.09.

Turning to `C[C@@H](Oc1ccc(Oc2ccc(C(F)(F)F)cn2)cc1)C(=O)O`, the “growth AUC” value is 1.05.

As to `CCOP(=S)(Oc1cnc(C(C)(C)C)nc1)OC(C)C` (stereo not drawn), the “growth AUC” value is 0.977.

Turning to `Oc1ccc(C(c2ccc(O)cc2)(C(F)(F)F)C(F)(F)F)cc1`, the “growth AUC” value is 0.0109 (active).

The subject of the next assay is Bacteroides thetaiotaomicron. The assay is described as above. The note with it: 20 µM; 24 h. A digest of the protocol: as §1
`CCCSC(=O)N(CCC)CCC`: the “growth AUC” value was 1.01.

With `CCOP(=S)(OCC)SCCSCC`, the “growth AUC” value was 1.01.

`Nc1c(Cl)c(Cl)c(Cl)c(Cl)c1Cl`: the “growth AUC” value was 0.968.

For `N#Cc1c(Cl)cccc1Cl`, the “growth AUC” value is 1.

On to `CC(CCl)OP(=O)(OC(C)CCl)OC(C)CCl` (mixture of isomers), for which the “growth AUC” value was 1.

In the case of `CNC(=O)/C(=N/OC)c1ccccc1Oc1ccccc1`, the “growth AUC” value was 0.975.

On to `Clc1c(Cl)c(Cl)c(Cl)c(Cl)c1Cl`, for which the “growth AUC” value is 1.

For `C#CC(C)(C)NC(=O)c1cc(Cl)cc(Cl)c1`, the “growth AUC” value is 0.932.

With `CNC(=O)Oc1cc(C)c(SC)c(C)c1`, the “growth AUC” value is 1.01.

Take `C[N+](C)(C)CCCl.[Cl-]`: the “growth AUC” value was 1.02.

With `CC(C)(C)c1cc([N+](=O)[O-])cc([N+](=O)[O-])c1O`, the “growth AUC” value was 0.837.

Turning to `CCOP(=S)(OCC)SCSc1ccc(Cl)cc1`, the “growth AUC” value was 0.987.

With `O=S(=O)(c1ccc(Cl)cc1)c1cc(Cl)c(Cl)cc1Cl`, the “growth AUC” value was 0.952.

On to `CCOCCN(C(=O)CCl)C(=C(C)C)c1ccccc1`, for which the “growth AUC” value is 0.937.

For `CC(C)(O)C(Cl)(Cl)Cl.CC(C)(O)C(Cl)(Cl)Cl.O`, the “growth AUC” value is 1.05.

On to `Nc1cnn(-c2ccccc2)c(=O)c1Cl`, for which the “growth AUC” value is 1.01.

`CC(C)=CC1C(C(=O)OCN2C(=O)C3=C(CCCC3)C2=O)C1(C)C` (stereo not drawn): the “growth AUC” value was 0.965.

On to `O=P(OCCCl)(OCCCl)OCCCl`, for which the “growth AUC” value was 0.972.

As to `COCc1c(F)c(F)c(COC(=O)[C@@H]2[C@@H](C=C(Cl)Cl)C2(C)C)c(F)c1F`, the “growth AUC” value was 1.03.

Turning to `ClC1C(Cl)C(Cl)C(Cl)C(Cl)C1Cl` (mixture of isomers), the “growth AUC” value is 0.986.

`O=C(O)C1(O)c2ccccc2-c2ccc(Cl)cc21` (stereo not drawn): the “growth AUC” value is 0.958.

Turning to `CCC(CC)Nc1c([N+](=O)[O-])cc(C)c(C)c1[N+](=O)[O-]`, the “growth AUC” value was 0.96.

Consider `CC(C)(C)c1ccc(CCOc2ncnc3ccccc23)cc1`, for which the “growth AUC” value was 0.975.

Consider `CCC(C)(NC(=O)c1cc(Cl)c(C)c(Cl)c1)C(=O)CCl` (stereo not drawn), for which the “growth AUC” value was 0.908.

Turning to `COc1ccc(/C(=C/C(=O)N2CCOCC2)c2ccc(Cl)cc2)cc1OC`, the “growth AUC” value was 0.978.

Consider `CNC(=O)Oc1cccc2c1OC(C)(C)C2=O`, for which the “growth AUC” value was 1.02.

For `c1coc(-c2nc3ccccc3[nH]2)c1`, the “growth AUC” value is 0.96.

As to `COP(=O)(OC)SCn1c(=O)oc2cc(Cl)cnc21`, the “growth AUC” value was 1.01.

Turning to `COC(=O)Nc1nc2ccccc2[nH]1`, the “growth AUC” value is 1.04.

As to `S=C1NCCN1`, the “growth AUC” value was 1.01.

Take `O=c1[nH]c(Cl)c(Cl)cc1Cl`: the “growth AUC” value was 1.11.

In the case of `Cc1cccc(C)c1N`, the “growth AUC” value is 1.04.

Regarding `COP(=O)(OC)Oc1ccc([N+](=O)[O-])cc1`, the “growth AUC” value was 0.991.

For the molecule `CCOP(=S)(OCC)Oc1ccc2c(C)c(Cl)c(=O)oc2c1`, the “growth AUC” value was 0.934.

With `Clc1cc(Cl)c(Cl)cc1Cl`, the “growth AUC” value was 0.982.

On to `CCN(CC)c1c([N+](=O)[O-])cc(C(F)(F)F)c(N)c1[N+](=O)[O-]`, for which the “growth AUC” value is 0.88.

With `C[C@@H](Oc1ccc(Oc2ccc(C(F)(F)F)cn2)cc1)C(=O)O`, the “growth AUC” value was 1.02.

As for `CCOP(=S)(Oc1cnc(C(C)(C)C)nc1)OC(C)C` (stereo not drawn), the “growth AUC” value was 1.01.

On to `Oc1ccc(C(c2ccc(O)cc2)(C(F)(F)F)C(F)(F)F)cc1`, for which the “growth AUC” value is 0.679 (active).
